# Experimental data as given in ChEMBL document CHEMBL3988442, “University of Dundee, Small-Polar-MMV Screening Library” (2021).
# Out of some 69,000 compounds screened, about 1,000 (1.4%) showed an effect of 50% or more. Shown is part of a subset that was picked to be rich in strong results.
# System: Leishmania donovani
# Assay: Leishmania intramacrophage assay
# Type: functional, organism-based
# Design: scale not given: in the data most compounds retested in dose-response had high values
structure (smiles),measurement,setting,value
CNc1oc(-c2ccc(S(=O)(=O)N(C)C)o2)nc1C#N,Percent Effect,"30.3 µM, […]",-4.203%
CN(C)S(=O)(=O)c1ccc(-c2nc(C#N)c(NC3CC3)o2)o1,Percent Effect,"30.3 µM, […]",20.5%
CC(C)Nc1oc(-c2ccc(S(=O)(=O)N(C)C)o2)nc1C#N,Percent Effect,"30.3 µM, […]",16.53%
CN(C)S(=O)(=O)c1ccc(-c2nc(C#N)c(NC3CCCCC3)o2)o1,Percent Effect,"30.3 µM, […]",54.54%
CN(C)S(=O)(=O)c1ccc(-c2nc(C#N)c(NC(C)(C)C)o2)o1.Cl,Percent Effect,"30.3 µM, […]",70.96%
Cc1oc(-c2nc(C#N)c(NC3CC3)o2)cc1S(=O)(=O)N1CCCC1,Percent Effect,"30.3 µM, […]",1.943%
Cc1ccc(N2C[C@H](C(=O)N3CCOCC3)[C@@H]3CCO[C@@H]3C2)nn1,Percent Effect,"30.3 µM, […]",10.85%
O=C(O)C(F)(F)F.c1csc(CN2CCn3c(Cn4cncn4)cnc3C2)n1,Percent Effect,"30 µM, 30.03 µM",0.7173%
CC(C)(C)c1noc(CCCC(=O)N2CCCC(c3ccn[nH]3)C2)n1 (configuration not stated),Percent Effect,"30.3 µM, […]",-44.28%
COc1cc(S(=O)(=O)N2CCCc3ccccc32)cc(C(=O)O)c1OC,Percent Effect,"30 µM, 30.03 µM",1.897%
Cc1c(C(=O)NCc2ccnc(OCC(F)(F)F)c2)cnn1C,Percent Effect,30 µM,34.3%
O=C(c1ccccn1)N1CCc2c(nc(N3CCCC3)[nH]c2=O)C1,Percent Effect,"30 µM, 30.03 µM",-2.348%
Cc1cnn(-c2cccc(N3CCCC3)n2)c1,Percent Effect,"30.3 µM, […]",88.75%
Cc1cnn(-c2cccc(N3CCCCC3)n2)c1,Percent Effect,"30.3 µM, […]",-15%
Cc1cnn(-c2cccc(N3CCN(c4cc(C)nc(C)n4)CC3)n2)c1,Percent Effect,"30.3 µM, […]",-8.114%
c1c(CN2CCOCC2)nc2n1CCN(CC1CC1)C2,Percent Effect,"30.3 µM, […]",2.759%
CCc1csc(C2CCCN(C(=O)c3ccco3)C2)n1 (configuration not stated),Percent Effect,30 µM,-22.84%
Cc1cccc(NS(=O)(=O)c2cc(C(=O)O)oc2C)c1,Percent Effect,"30.3 µM, […]",8.685%
COC(=O)c1ccn(COc2ccccc2Cl)n1,Percent Effect,"30.3 µM, […]",-5.219%
CC(C)(C)NC(=O)c1ccn(COc2c(Cl)cccc2Cl)n1,Percent Effect,"30.3 µM, […]",6.361%
CC(C)(C)NC(=O)c1ccn(COc2ccccc2Cl)n1,Percent Effect,"30.3 µM, […]",62.54%
c1nc(N2CCOC(Cn3cncn3)C2)c2cc[nH]c2n1 (configuration not stated),Percent Effect,30 µM,24.06%
COCCN1CCCC(c2ncc(C(=O)N(C)C)c(C)n2)C1 (configuration not stated),Percent Effect,"30.3 µM, […]",-9.482%
COCCC(=O)N1CCC2(COCc3c(C)nc(NCC4CC4)nc32)C1 (configuration not stated),Percent Effect,"30 µM, 30.03 µM",4.108%
Cc1nc(NCC2CC2)nc2c1COCC21CCN(C(=O)C(C)(C)C)C1 (configuration not stated),Percent Effect,"30.3 µM, […]",-5.86%
Cc1nc(NCC2CC2)nc2c1COCC21CCN(C(=O)NC(C)C)C1 (configuration not stated),Percent Effect,"30.3 µM, […]",52.42%
Cn1ccnc1CN1CCC2(CC1)COC2.O=C(O)C(F)(F)F,Percent Effect,"30.3 µM, […]",21.73%
O=C(CN1CC(c2ccccc2)CC1=O)NCc1cc2n(n1)CCNC2 (configuration not stated),Percent Effect,"30.3 µM, […]",29.23%
O=C(CN1CCOc2ccccc2C1)NCc1cc2n(n1)CCNC2,Percent Effect,"30.3 µM, […]",5.311%
c1ccc(C2CCCN(Cc3cc4n(n3)CCNC4)CC2)cc1 (configuration not stated),Percent Effect,"30.3 µM, […]",58.47%
O=C(CN1CCC(c2ccccc2)CC1)NCc1cc2n(n1)CCNC2,Percent Effect,"30.3 µM, […]",55.19%
CC(=O)N1CC[C@H]2OCC[C@@]2(C(=O)NCCc2ccccn2)C1.O=C(O)C(F)(F)F,Percent Effect,"30.3 µM, […]",-0.5887%
CNc1snc(C)c1C(=O)N1CCCC(n2cccn2)C1 (configuration not stated),Percent Effect,30 µM,20.79%
N#Cc1ccccc1N1CCCN(C(=O)CCc2ccco2)CC1,Percent Effect,"30.3 µM, […]",17.14%
CN(C(=O)C1(C#N)CCCCC1)c1nccs1,Percent Effect,"30.3 µM, […]",12.59%
Cn1nc(Cn2ccnc2)c2c1CN(Cc1ccoc1)C2.O=C(O)C(F)(F)F.O=C(O)C(F)(F)F,Percent Effect,"30.3 µM, […]",2.195%
Cn1nc(Cn2ccnc2)c2c1CN(C(=O)c1ccoc1)C2.O=C(O)C(F)(F)F,Percent Effect,"30.3 µM, […]",54.37%
Cc1ccoc1C(=O)N1Cc2c(Cn3ccnc3)nn(C)c2C1.O=C(O)C(F)(F)F,Percent Effect,"30.3 µM, […]",12.09%
COCc1nc2n(n1)CCCC2Nc1nc(C)ns1 (configuration not stated),Percent Effect,"30.3 µM, […]",-12.79%
O=C(CC1CCC2(CC1)CCN(Cc1nccs1)CC2)N1CC=CC1,Percent Effect,"30.3 µM, […]",-13.52%
CC(C)(C)c1ncc(CNc2ccccc2SCCC(N)=O)s1,Percent Effect,"30.3 µM, […]",-11.51%
NC(=O)C(NC(=O)CCc1ccc(Cl)s1)c1ccccc1 (configuration not stated),Percent Effect,"30.3 µM, […]",20.24%
NC(=O)CCSc1ccccc1NCc1ccc(Cl)s1,Percent Effect,"30.3 µM, […]",57.16%
NC(=O)C(NCc1ccc(Cl)s1)c1ccccc1 (configuration not stated),Percent Effect,"30.3 µM, […]",22.99%
Cc1ccc(CNc2ccccc2SCCC(N)=O)s1,Percent Effect,"30.3 µM, […]",58.74%
CC(C)(C)c1nc(CNc2ccccc2SCCC(N)=O)cs1,Percent Effect,"30.3 µM, […]",-34.53%
Cc1nn(C)c(C)c1CN(C)C(=O)c1cccc(CCC(C)(C)O)c1,Percent Effect,"30.3 µM, […]",45.36%
O=C(O)C(F)(F)F.O=C(c1ccc[nH]1)N1CCCn2c(CNC3CCC3)nnc2C1,Percent Effect,"30.3 µM, […]",19.78%
Cc1ccccc1-c1cncc(C2CCN(C3CCOCC3)CC2)n1,Percent Effect,"30.3 µM, […]",-12.97%
NCC1CCN(c2nc(C3CCCC3)nc3c2CCNCC3)C1 (configuration not stated),Percent Effect,"30.3 µM, […]",-3.279%
C1CCC(c2nc3c(c(N4CCN5CCCC5C4)n2)CCNCC3)C1 (configuration not stated),Percent Effect,"30.3 µM, […]",52.04%
C1CCC(c2nc3c(c(N4CC(N5CCOCC5)C4)n2)CCNCC3)C1,Percent Effect,"30.3 µM, […]",33.91%
CCc1cn[nH]c1C1CCN(c2cc(C)c3cccc(OC)c3n2)CC1,Percent Effect,"30.3 µM, […]",13.27%
COCCNC(=O)c1nc(-c2cn(C)cn2)n2ccccc12,Percent Effect,"30.3 µM, […]",36.99%
Cn1cnc(-c2nc(C(=O)NCCN3CCOCC3)c3ccccn23)c1,Percent Effect,"30.3 µM, […]",40.37%
Cn1cnc(-c2nc(C(=O)NCCN3CCCC3)c3ccccn23)c1,Percent Effect,"30.3 µM, […]",50.91%
COCCN1CCN(Cc2nccs2)[C@H]2CS(=O)(=O)C[C@H]21,Percent Effect,"30.3 µM, […]",-6.4%
O=C(NCCC(=O)N1CCCC1)c1nn(-c2ccccc2F)cc1O,Percent Effect,"30 µM, 30.03 µM",-0.1897%
Cc1ncsc1CCC(=O)N1CCn2cccc2C1c1cccnc1 (configuration not stated),Percent Effect,"30.3 µM, […]",18.51%
CN(Cc1cnc(C(C)(C)C)nc1)Cc1nc2ccc(F)cc2[nH]1,Percent Effect,"30.3 µM, […]",52.7%
Cc1ccc(CN(C)Cc2nc3ccc(F)cc3[nH]2)cn1,Percent Effect,"30.3 µM, […]",12.06%
CNS(=O)(=O)c1ccc(CN(C)Cc2nc3ccc(F)cc3[nH]2)cc1,Percent Effect,"30.3 µM, […]",-17.23%
Cc1c(C(=O)NCC2CCS(=O)(=O)C2)cnn1-c1ccccc1 (configuration not stated),Percent Effect,"30.3 µM, […]",-5.688%
CN(C)C(=O)c1cccnc1-c1ccc2c(c1)OCO2,Percent Effect,"30.3 µM, […]",11.7%
C[C@@H]1CN(Cc2cc3ccccc3n2C)CC[C@@]1(O)C1CC1,Percent Effect,"30.3 µM, […]",34.38%
C[C@@H]1CN(Cc2cc3ccccc3n2C)CC[C@]1(C)O,Percent Effect,"30.3 µM, […]",19.22%
Cc1ccc2c(c1)cc(CN1CC[C@](C)(O)[C@H](C)C1)n2C,Percent Effect,"30.3 µM, […]",50.4%
CC(C(=O)N1CCN(CCOc2ccccc2)CC1)n1cncn1 (configuration not stated),Percent Effect,"30.3 µM, […]",10.7%
CCOCC1CN(S(=O)(=O)C2CC2)Cc2cnn(C)c21 (configuration not stated),Percent Effect,"30.3 µM, […]",-42.59%
CN(CC(=O)N1CCCC1)C(=O)c1ccccc1Nc1ccccc1,Percent Effect,"30.3 µM, […]",-2.979%
CCc1cnc(N)nc1NC(C)c1ccc(C)c(C)c1 (configuration not stated),Percent Effect,"30.3 µM, […]",88.85%
CCc1cnc(N)nc1NC(C)c1cnn(C)c1 (configuration not stated),Percent Effect,"30.3 µM, […]",1.659%
CCc1cnc(N)nc1N[C@@H](C)c1ncccc1C,Percent Effect,"30.3 µM, […]",22.19%
CC(C)OC[C@H]1CCC[C@]12CN(S(=O)(=O)c1cn(C)cn1)CCO2,Percent Effect,"30.3 µM, […]",9.701%
NC(c1ccc(F)cc1)c1cccs1 (configuration not stated),Percent Effect,"30.3 µM, […]",6.777%
CN(C)CCO[C@@H]1CC[C@H]2[C@H]1OCCN2C(=O)c1ccccc1F,Percent Effect,"30.3 µM, […]",24.56%
CC(C)c1nccc(C2(c3ccccc3Cl)CCNCC2)n1,Percent Effect,"30.3 µM, […]",86.79%
CC(C)c1nccc(CN2CCC(O)(CN3CCCCC3)C2)n1 (configuration not stated),Percent Effect,"30.3 µM, […]",18.94%
Clc1ccccc1C1(c2ccnc(-c3ncccn3)n2)CCNCC1,Percent Effect,"30 µM, 30.03 µM",15.9%
Clc1ccccc1C1(c2ccnc(-c3ccncc3)n2)CCNCC1,Percent Effect,"30 µM, 30.03 µM",69.77%
CCC1C(=O)NCCN1c1ccnc(C(C)(C)C)n1 (configuration not stated),Percent Effect,"30.3 µM, […]",-23.65%
O=c1[nH]cccc1-c1nccc(C2(c3ccccc3Cl)CCNCC2)n1,Percent Effect,"30.3 µM, […]",3.768%
CC(C)c1nccc(CN2CCCC(O)(CN3CCCC3)C2)n1 (configuration not stated),Percent Effect,"30.3 µM, […]",-4.495%
CC(C)(C)c1nccc(C2(c3ccccc3Cl)CCNCC2)n1,Percent Effect,"30.3 µM, […]",98.02%
CC(C)CSCCN1CCN(S(C)(=O)=O)CC1,Percent Effect,"30.3 µM, […]",-11.46%
O=C(c1ccccc1)N1C[C@@H]2CC[C@H](C1)N(C(=O)CN1CCOCC1)C2,Percent Effect,"30.3 µM, […]",12.92%
CCNc1c(C#N)c(=O)n(C)c(=O)n1C,Percent Effect,"30.3 µM, […]",22.41%
OC1CCN(c2ccnc(NCCc3ccccc3Cl)n2)CC1,Percent Effect,"30.3 µM, […]",-1.281%
OC1CCN(c2ccnc(NCCc3ccccc3Cl)n2)C1 (configuration not stated),Percent Effect,"30.3 µM, […]",64.18%
OC1CCN(c2ccnc(NCCN3CCc4ccccc4C3)n2)C1 (configuration not stated),Percent Effect,"30.3 µM, […]",47%
Cc1ccc(F)c(C(=O)Nc2cccc(CCN3CCCC3)c2)c1,Percent Effect,"30.3 µM, […]",51.62%
Cc1cc(=O)c(C(=O)Nc2cccc(CCN3CCCC3)c2)c[nH]1,Percent Effect,"30.3 µM, […]",12.01%
Cn1cc(C(=O)Nc2cccc(CCN3CCCC3)c2)ccc1=O,Percent Effect,"30.3 µM, […]",25.83%
CN(C(=O)c1cccc2[nH]ncc12)C1CCN(c2ccccn2)CC1,Percent Effect,"30 µM, 30.03 µM",-37.63%
COc1cc(CNCc2ccnc(N3CCOCC3)c2)cc(OC)c1,Percent Effect,30 µM,28.31%
COc1cc(CNCc2ccnc(N3CCOCC3)c2)cc(Cl)c1OC,Percent Effect,"30 µM, 30.03 µM",26.59%
COc1c(C)cc(CNCc2ccnc(N3CCOCC3)c2)cc1C.Cl,Percent Effect,30 µM,54.99%
O=C(CCc1ccco1)Nc1ncn(CC(=O)N2CCCCCC2)n1,Percent Effect,"30.3 µM, […]",4.673%
Cn1ncc2c(NC3CCCN(C(=O)C4CC4)C3)nc(C(C)(C)C)nc21 (configuration not stated),Percent Effect,"30.3 µM, […]",-38.63%
Cn1ncc2c(N[C@H]3CC[C@@H](N)CC3)nc(C(C)(C)C)nc21,Percent Effect,"30.3 µM, […]",100.6%
Cn1ncc2c(N[C@H]3CCCC[C@@H]3O)nc(C(C)(C)C)nc21,Percent Effect,"30.3 µM, […]",44.26%
CSCC[C@@H]1CN2CCC[C@H]2CN1Cc1cn(C)nc1C,Percent Effect,"30.3 µM, […]",-2.658%
